An excerpt weighted towards active compounds, which were near 3.9% of everything screened.
D1 ag = human D1 receptor agonism. P21728. HEK293 T-REx D1 cells, calcium flux, agonist mode. activation, % at 2 µM. 360,000 tested, 1% active; in the data active = activation above about 30%
Target sequence (P21728 whole entry, looked up): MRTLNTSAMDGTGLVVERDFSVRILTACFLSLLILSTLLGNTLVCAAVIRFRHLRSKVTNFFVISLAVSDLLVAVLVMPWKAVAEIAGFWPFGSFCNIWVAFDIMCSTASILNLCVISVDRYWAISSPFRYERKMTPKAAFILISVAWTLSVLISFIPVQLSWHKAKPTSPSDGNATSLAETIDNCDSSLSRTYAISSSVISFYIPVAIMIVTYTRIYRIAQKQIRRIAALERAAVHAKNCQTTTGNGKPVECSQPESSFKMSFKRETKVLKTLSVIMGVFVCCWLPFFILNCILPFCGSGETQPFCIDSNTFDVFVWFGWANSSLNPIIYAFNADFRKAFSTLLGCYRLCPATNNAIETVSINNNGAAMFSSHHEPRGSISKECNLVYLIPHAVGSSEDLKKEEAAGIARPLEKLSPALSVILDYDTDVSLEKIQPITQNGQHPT
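Tetracycline-induced HEK293 TREx D1 cells, force-coupled to calcium signalling, were dye-loaded with a no-wash calcium kit. Compound was pin-added after a 10 s baseline. Fluorescence was read kinetically at 1 cycle/s for 180 s, with calcium rises flagged as agonism.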
D1 PAM = enhances dopamine response at the human D1 receptor. P21728. HEK293 TREx D1 cells, calcium flux, dopamine EC20 potentiation. potentiation, % at 10 µM. 360,000 tested, 0.036% active. AID 504651; in the data active = potentiation above about 30%
Eya2 inh = Eya2 (human) phosphatase inhibition | O00167 | recombinant Eya2, OMFP fluorescence dephosphorylation (OMFP is methylfluorescein phosphate) | Potency, µM (top dose mostly 76.9 µM), hits mostly inhibitors | 330,000 tested, 0.006% active | AID 488837
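Eya2 (0.2 uM) preincubated 10 min at ambient with compound, then OMFP substrate added at 50 uM; 10 min reaction in 50 mM HEPES pH 7.5, 50 mM NaCl, 5 uM MgCl2, 0.05% BSA, 1 mM DTT. Fluorescence read at Ex 485/Em 525 nm.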
GALK inhibitor = galactokinase (human) inhibition. Purified GALK, Kinase-Glo residual ATP luminescence. Potency, µM (top dose mostly 57.5 µM), usual class: inhibitors. P51570. AID 1868. 270,000 tested, 0.007% active
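GALK at 5 nM final was combined with compound, 35 uM ATP and 100 uM galactose in HEPES pH8.0 with MgCl2 and DTT. The reaction ran one hour at room temperature before luminescent ATP detection.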
D1 antag = antagonists of human D1 dopamine receptor | 360,000 tested, 3.2% active | HEK293 TREx D1 cells, calcium flux, dopamine EC80; hits give low values | P21728 | AID 504652 | activity change, negative = inhibition, % at 10 µM; in the data active = activity change below about -30%
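Antagonism measured as reduced calcium response to an EC80 dopamine addition following 180 s compound pre-read; cells were inducible HEK293 Trex D1 plated overnight at 30 C, read kinetically at 1 cycle/sec.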
USP2a block = inhibitors of human ubiquitin-specific protease USP2a. O75604. USP2 core, Ub-CHOP2 coupled fluorogenic reporter, 485/531. Potency, µM (highest dose often 38.3 µM), usual class: inhibitors. 330,000 tested, 0.01% active
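USP2 core (10nM final) preincubated 30min RT with compound in 20mM Tris-HCl pH 8.0, 2mM CaCl2, 2mM beta-mercaptoethanol, 0.05% CHAPS; 25nM Ub-CHOP2 plus 25nM reporter substrate added, fluorescence (Ex485/Em531) read after 60min.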
A number is an active result; 0 = inactive; ? = inconclusive; - = not tested or not shown; ! = a repeat was not active. Unless noted, calls come from the whole dose curve; as a rule, active = well fitted inhibition curve with a large enough effect; inconclusive = small, poorly fitted or top-dose-only effect, or effect the other way; inactive = flat fitted curve, though single readings scatter.

SMILES	D1 ag	D1 PAM	Eya2 inh	GALK inhibitor	D1 antag	USP2a block
COc1ccc(C)cc1NC(=O)c1nnn(Cc2cccc(C(F)(F)F)c2)c1N	0	0	0	0	0	0
O=C(Nc1nc(-c2ccc(F)c(F)c2)cs1)c1ccc(OCC2CCCO2)cc1 (stereo not drawn)	0	0	0	0	0	0
Cc1cc(C)c(OCC(=O)Nc2ccccc2N2CCOCC2)c(C)c1	44	0	0	0	0	0
CCOc1ccccc1-n1c(N)c(C(=O)OC)c2nc3ccccc3nc21	0	0	-	-	0	-
COc1ccc(Cn2c(CCC(=O)Nc3cccc(OC)c3)nc3cccnc32)cc1	0	0	-	-	0	-
CC1CC(C)CN(C(=O)COC(=O)c2ccc3ccccc3n2)C1 (stereo not drawn)	0	0	0	-	-37	0
CC(=O)Nc1ccc(S(=O)(=O)N2CCN(CCc3ccccc3)CC2)cc1	0	0	0	0	-33	0
CC(C)c1ccc(Nc2c([N+](=O)[O-])c(=O)n(C)c3ccccc23)cc1	0	0	0	0	-49.6	0
COc1c(Cl)cc(Cl)cc1C(=O)Nc1ccc(NC(C)=O)cc1	0	0	0	0	0	0
CCCCN(CC)Cc1c(O)ccc2c(-c3ccccc3)cc(=O)oc12	0	0	0	-	0	0
COc1ccc(C(=O)N2CCN(c3ccc(C(C)=O)cc3)CC2)cc1S(=O)(=O)N1CCCC1	-	-	0	-	-	0
Cc1ccc(CNC(=O)c2cc3c(=O)n(Cc4ccco4)ccc3nc2C)cc1	0	0	-	-	0	-
COc1ccc(OC)c(CCNC(=O)c2ccc3c(c2)c(C)c(C)n3Cc2ccccc2)c1	0	0	-	-	0	-
CC(=O)c1ccccc1OCCOCCOc1ccccc1C(C)=O	0	0	0	0	-33.9	0
Cc1cccc(N2CCN(C(=O)c3c(-c4ccccc4)noc3C)CC2)c1C	0	0	0	0	0	0
O=C(c1cccnc1)N1CCN(Cc2cccc(Br)c2)CC1	0	0	0	0	0	0
COc1cc(C(=O)N(CCCN(C)C)c2nc3c(OC)cccc3s2)cc(OC)c1OC	0	0	-	-	0	-
COc1ccc(NC(=O)Cn2cc(C(=O)c3ccco3)c3ccccc32)cc1	0	0	0	0	-86.8	0
CCOc1nc(C)cc(C)c1S(=O)(=O)c1cccc(Cl)c1	30.5	0	0	-	-49.5	0
CCOc1ccc(-c2nc(SCC(=O)NC3CCCC3)c(-c3ccccc3)[nH]2)cc1OC	0	0	-	-	0	-
Oc1ccc(/C=N/n2c(COc3ccccc3)n[nH]c2=S)cc1O	0	0	0	0	0	0
CCC(C)c1ccc(S(=O)(=O)Nc2cccnc2)cc1 (stereo not drawn)	0	0	0	0	-51.3	0
CCCc1nc2c(=O)n(C)c(=O)nc-2n(C)n1	0	0	0	1.78µM	0	0
N#Cc1ccc(-c2csc(NC(=O)/C=C/c3cccs3)n2)cc1	0	0	0	0	-44.3	0
O=S(=O)(c1ccc2c(c1)OCCO2)N1CCN(S(=O)(=O)c2ccc3c(c2)OCCO3)CC1	0	0	0	-	0	0
SMILES	D1 ag	D1 PAM	Eya2 inh	GALK inhibitor	D1 antag	USP2a block
c1ccc(-c2csc(Nc3cccnc3)n2)nc1	0	0	0	0	-31	0
Brc1ccc2[nH]c3c(N4CCc5ccccc5C4)ncnc3c2c1	0	0	0	0	-	0
CCN(CC)Cc1c(NC(=O)c2ccc(OC)cc2)sc2c1CCCC2	0	0	-	-	0	-
NC(=O)CSc1ccc(S(=O)(=O)N2CCCCC2)cn1	41	-	0	-	0	0
CCOC(=O)c1sc2nc(CSc3ccccc3)nc(NCCN(C)C)c2c1C	50	0	0	0	0	0
Cc1ccc2c(CC(=O)Nc3c(C)n(C)n(-c4ccccc4)c3=O)coc2c1	0	0	0	0	-80	0
CCOc1ccccc1NC(=O)Cn1cnc2onc(-c3ccc(F)cc3)c2c1=O	0	0	-	-	0	-
Cc1cc(C)n(-c2ccc(C(=O)OC(C)C(=O)Nc3ccc(C(N)=O)cc3)cc2)n1 (stereo not drawn)	0	0	0	-	-31	0
COc1ccccc1N1CCN(C(=O)C2CCN(S(=O)(=O)c3cnc[nH]3)CC2)CC1	0	0	-	-	0	-
O=C1CC(c2ccco2)CC2=C1C(c1cccnc1)n1nc(C(F)(F)F)nc1N2 (stereo not drawn)	0	0	-	-	0	-
CCOc1ccccc1CN1CCCC(C(=O)Nc2cccc(-n3cccn3)c2)C1 (stereo not drawn)	49.3	0	0	0	-63.8	0
COc1cc(Nc2cc(C)nc3ncnn23)cc(OC)c1OC	0	0	0	0	-31	0
Cc1cc(C)cc(OC(=O)c2cc(-c3ccc(Cl)cc3)on2)c1	0	0	-	-	0	-
CCN(CC(=O)Nc1c(F)cccc1F)C(=O)Cc1c(C)nc2ccccc2c1C	0	0	0	-	-49	0
COc1ccc(N2CCN(S(=O)(=O)c3c(C(=O)N4CCOCC4)c(C)n(C)c3C)CC2)cc1	0	0	0	0	-35	0
COc1cc(/C=C2\SC(=S)N(NC(=O)c3cccnc3)C2=O)ccc1O	0	0	?	-	0	0
COC(=O)c1ccc2c(c1)C(=O)/C(=C/c1ccc(O)cc1)O2	87.9	0	0	0	0	0
COc1ccc(OC)c(NC2=NC3(CCCCC3)N=C(N)N2)c1	0	0	0	0	-53.6	0
Cc1cccc(NC(=O)c2cc(-c3ccc4c(c3)OCCO4)on2)c1	35	0	-	-	-66	-
Cc1ccc(SCC(=O)Nc2ccc(O)c(-c3nc4cc(C)ccc4o3)c2)cc1	0	0	-	-	-83	-
O=C(O)CCCC(=O)Nc1ccc(Cl)cc1	0	0	0	0	-54.3	0
CCc1cccc(C)c1NS(=O)(=O)c1c(C(=O)N2CCC(C)CC2)c(C)n(C)c1C	0	0	-	-	0	-
O=C1CCCN1CCCNC(=S)Nc1ccc(Nc2ccccc2)cc1	0	0	0	0	0	0
Oc1ccc(Nc2nc(-c3ccccc3)nc3ccccc23)cc1	0	0	0	0	0	0
CN1CCN(C(=O)CCN2C(=O)/C(=C\c3ccccc3F)SC2=S)CC1	96	0	0	0	0	0
CSc1ccc(CN2CCN(C(=O)c3ccc([N+](=O)[O-])cc3)CC2)cc1	0	0	0	0	-59.9	0
COc1ccc(O)c(/C=C2/SC(=S)N(Cc3ccccc3)C2=O)c1	40.3	0	0	0	0	0
CC(=O)Nc1ccc(NC(=O)c2nc(S(=O)(=O)Cc3ccccc3)ncc2Cl)cc1	0	0	0	0	0	0
CCOc1ccccc1C1C(C(=O)Nc2ccccc2)=C(C)Nc2nc(SCC(=O)c3ccc(C)cc3)nn21 (stereo not drawn)	0	0	-	-	0	-

Screening results: PubChem BioAssay, National Center for Advancing Translational Sciences (NCATS)
